# Inconclusive results are not listed. Where a call stands in place of a potency, no number is given. The source made the active and inactive calls. Unless noted, calls follow the shape of the dose curve; as a rule, active = well fitted curve in the direction sought with a large enough effect; inconclusive = small, poorly fitted or top-dose-only effect, or another doubt; inactive = no such curve, though single readings can be large; an effect the other way counts as inactive or inconclusive.
# Tests used:
# [1] = Cytometric Cell-Based qHTS for Inhibitors of the mTORC1 Signaling Pathway in MEF (Tsc2-/-, p53-/-) Cells (AID 2660); conditions: mTORC1 pathway cytometry; series mostly up to 38.3 µM;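 also: Tsc2 and p53 null MEFs carrying empty vector with compound for 24 h; percent of cells above a phospho-rpS6 to PI ratio cutoff in each well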
# In short: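 Percent of cells positive for normalized phospho-S6 staining is reported, with the cutoff set from rapamycin (7.5 nM) versus DMSO wells. Tsc2-/-, p53-/- MEFs received compound for 24 hrs.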
# [2] = High Content Imaging Cell-Based qHTS for Inhibitors of the mTORC1 Signaling Pathway in MEF Cells (AID 2667); conditions: series mostly up to 38.3 µM; also: potency is read from the fitted curve at half-maximal effect
# In short: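 Immunofluorescence for rpS6 phosphorylation in MEFs of Tsc2-/-, p53-/- background rescued with WT Tsc2. Compound exposure lasted 24 hrs. Inhibition was scored against rapamycin-treated control wells.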
# [3] = Cytometry Cell-Based qHTS for Inhibitors of the mTORC1 Signaling Pathway in MEF cells (AID 2668); conditions: mTORC1 pathway readout; series mostly up to 38.3 µM; also: potency is read from the fitted curve at half-maximal effect
# In short: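 Tsc2-/-, p53-/- MEFs re-expressing WT Tsc2; cpd 24 hrs, 37 degree Celsius; PFA fix, Alexa-488 p-rpS6 (Ser235/236) Ab 2 hrs RT, PI counterstain; Acumen 488nm scan; p-S6/PI ratio → % positive cells; PI count = viability.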
# [4] = Validation screen for small molecules that induce DNA re-replication in MCF 10A normal breast cells (AID 463097); conditions: MCF 10A cells, DNA re-replication phenotype imaging; series mostly up to 46.1 µM; also: nearly all actives have a fitted effect of over 60% in size; also: potency is read from the fitted curve at half-maximal effect
# In short: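 Image-based qHTS: normal breast cells are incubated with compound for 48 hr, stained with Hoechst, and scanned for total nuclear fluorescence. Compounds raising the fraction of nuclei with elevated DNA content count as re-replication inducers.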
# [5] = biological target: Ubiquitin carboxyl-terminal hydrolase 2 (Homo sapiens) (UniProt O75604); test: qHTS Validation Assay for Inhibitors of Ubiquitin-specific Protease USP2a Using CHOP2 as the Reporter (AID 463106); conditions: USP2a cleavage of CHOP2 reporter, enzymatic; series mostly up to 38.3 µM
# Chain of Ubiquitin carboxyl-terminal hydrolase 2 (Homo sapiens) (O75604 whole entry, looked up): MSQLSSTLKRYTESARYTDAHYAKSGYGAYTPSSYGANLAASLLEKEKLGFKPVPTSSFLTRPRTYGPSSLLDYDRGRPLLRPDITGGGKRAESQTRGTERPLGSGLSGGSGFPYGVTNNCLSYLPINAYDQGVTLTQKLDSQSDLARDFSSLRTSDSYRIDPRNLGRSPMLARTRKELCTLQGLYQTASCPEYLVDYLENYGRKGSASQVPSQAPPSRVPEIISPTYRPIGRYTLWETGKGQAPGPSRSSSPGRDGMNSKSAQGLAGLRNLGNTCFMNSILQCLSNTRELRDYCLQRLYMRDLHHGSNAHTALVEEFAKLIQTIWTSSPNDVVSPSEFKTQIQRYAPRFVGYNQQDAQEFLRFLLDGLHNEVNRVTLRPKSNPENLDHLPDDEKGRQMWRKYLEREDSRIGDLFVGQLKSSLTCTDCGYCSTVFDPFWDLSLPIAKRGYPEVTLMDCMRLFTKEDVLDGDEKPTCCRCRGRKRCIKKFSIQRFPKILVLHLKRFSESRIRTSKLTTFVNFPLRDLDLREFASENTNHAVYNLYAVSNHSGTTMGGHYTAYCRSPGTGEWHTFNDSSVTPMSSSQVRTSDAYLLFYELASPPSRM
# In short: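 10nM USP2 core + cpd, 30min RT; add 25nM Ub-CHOP2/25nM substrate; 60min RT; FI 485/531nm. Buffer Tris pH 8.0, CaCl2, BME, CHAPS. Norm. to NEM = 100% inhibition; time-zero read flags fluorescent artifacts.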
# [6] = biological target: DNA polymerase III PolC-type (Bacillus subtilis (strain 168)) (UniProt P13267); test: qHTS Validation Assay for the Inhibitors of DNA Replication in Gram-Positive Bacteria (AID 485295); conditions: Gram-positive bacterial DNA replication assay; series mostly up to 57.1 µM; also: potency is read from the fitted curve at half-maximal effect
# Chain of DNA polymerase III PolC-type (Bacillus subtilis (strain 168)) (P13267 whole entry, looked up): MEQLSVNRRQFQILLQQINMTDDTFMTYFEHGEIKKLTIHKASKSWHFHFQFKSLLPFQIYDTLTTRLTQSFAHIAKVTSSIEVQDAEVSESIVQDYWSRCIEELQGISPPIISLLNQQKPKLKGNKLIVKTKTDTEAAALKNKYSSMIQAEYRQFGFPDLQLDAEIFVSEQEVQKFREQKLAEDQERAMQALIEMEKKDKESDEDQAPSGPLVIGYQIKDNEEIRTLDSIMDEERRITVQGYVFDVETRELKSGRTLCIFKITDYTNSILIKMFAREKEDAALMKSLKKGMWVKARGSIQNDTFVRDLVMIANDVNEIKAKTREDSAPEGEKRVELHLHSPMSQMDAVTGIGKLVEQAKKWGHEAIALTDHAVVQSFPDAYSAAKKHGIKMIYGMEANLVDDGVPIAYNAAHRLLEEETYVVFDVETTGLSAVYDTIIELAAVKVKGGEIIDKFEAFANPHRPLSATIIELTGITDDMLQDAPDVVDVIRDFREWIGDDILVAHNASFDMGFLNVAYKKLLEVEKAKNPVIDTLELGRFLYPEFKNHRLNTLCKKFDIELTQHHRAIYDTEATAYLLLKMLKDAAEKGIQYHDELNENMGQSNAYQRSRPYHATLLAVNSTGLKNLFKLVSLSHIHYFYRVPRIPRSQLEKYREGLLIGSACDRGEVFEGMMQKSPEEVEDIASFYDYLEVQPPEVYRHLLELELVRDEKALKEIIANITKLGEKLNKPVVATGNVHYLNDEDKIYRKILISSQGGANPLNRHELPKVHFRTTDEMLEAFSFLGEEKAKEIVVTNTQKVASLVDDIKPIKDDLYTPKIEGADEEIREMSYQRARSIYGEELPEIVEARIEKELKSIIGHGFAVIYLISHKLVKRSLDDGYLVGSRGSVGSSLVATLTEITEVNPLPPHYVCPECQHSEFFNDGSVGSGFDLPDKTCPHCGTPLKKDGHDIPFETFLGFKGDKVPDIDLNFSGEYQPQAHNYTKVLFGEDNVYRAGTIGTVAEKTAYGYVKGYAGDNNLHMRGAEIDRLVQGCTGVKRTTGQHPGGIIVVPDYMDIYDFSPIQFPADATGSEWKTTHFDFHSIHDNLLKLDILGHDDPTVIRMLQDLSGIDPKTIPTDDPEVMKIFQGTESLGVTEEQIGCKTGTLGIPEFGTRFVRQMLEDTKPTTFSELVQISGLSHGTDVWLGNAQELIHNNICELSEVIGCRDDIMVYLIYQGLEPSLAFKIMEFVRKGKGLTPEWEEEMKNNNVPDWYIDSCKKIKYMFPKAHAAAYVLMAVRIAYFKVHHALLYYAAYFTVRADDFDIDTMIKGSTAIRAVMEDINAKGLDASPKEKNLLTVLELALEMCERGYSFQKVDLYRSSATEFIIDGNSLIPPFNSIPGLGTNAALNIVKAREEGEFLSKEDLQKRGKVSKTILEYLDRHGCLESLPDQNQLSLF
# In short: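 First, compound is mixed with the reconstituted replication complex and held at room temperature. Next, circular single-stranded M13Gori with nucleotides starts synthesis. Finally, PicoGreen in EDTA halts the reaction and stains double-stranded product for fluorescence reading.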
# [7] = biological target: Tumor susceptibility gene 101 protein (Homo sapiens) (UniProt Q99816); test: qHTS Validation Assay for Iinhibitors of HIV-1 Budding by Blocking the Interaction of PTAP/TSG101 (AID 485342; calls by dose curve); conditions: TSG101-PTAP binding, fluorescence polarization, 4-point titration; series mostly up to 115 µM
# Chain of Tumor susceptibility gene 101 protein (Homo sapiens) (Q99816 whole entry, looked up, the tested form may be a part): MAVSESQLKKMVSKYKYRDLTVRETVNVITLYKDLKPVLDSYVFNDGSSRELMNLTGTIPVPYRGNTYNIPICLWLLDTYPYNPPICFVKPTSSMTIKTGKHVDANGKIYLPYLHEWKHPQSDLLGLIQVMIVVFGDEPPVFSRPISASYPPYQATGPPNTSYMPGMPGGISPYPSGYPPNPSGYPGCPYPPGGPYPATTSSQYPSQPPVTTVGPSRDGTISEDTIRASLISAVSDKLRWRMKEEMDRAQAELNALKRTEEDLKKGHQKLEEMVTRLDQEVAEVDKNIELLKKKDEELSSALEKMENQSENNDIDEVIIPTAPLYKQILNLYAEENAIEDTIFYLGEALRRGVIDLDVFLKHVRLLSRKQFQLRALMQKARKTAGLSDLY
# In short: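 Binding of a FITC-tagged PTAP-motif peptide (50 nM) to the Tsg101 binding domain (10 uM) is monitored by fluorescence polarization. Compounds are pin-delivered before peptide addition, and incubation runs 20 min at room temperature.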
# [8] = qHTS Validation Assay to Find Inhibitors of Chronic Active B-Cell Receptor Signaling (AID 485345; active = well fitted curve in the direction sought with a large enough effect in the main read-out, with a control signal flat, not every such curve was filed as active); conditions: ABC-DLBCL cells, chronic BCR signaling reporter, CBG luciferase; series mostly up to 46.1 µM
# In short: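 Read-out: ratio of filter-corrected green (IkappaBalpha fusion) to red (native) luciferase signal in doxycycline-induced TMD8 cells after 4 h at 37C. Titration spanned 46 uM–3 nM; Data were normalised to basal cells and 10 uM MG-132 wells.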
# [9] = High Content Imaging Cell-Based qHTS for Inhibitors of the mTORC1 Signaling Pathway in MEF (Tsc2-/-, p53-/-) Cells (AID 2666); conditions: series mostly up to 38.3 µM;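 also: percent of cells scored positive for phospho-rpS6 Ser235/236 immunostaining by imaging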; also: potency is read from the fitted curve at half-maximal effect
# In short: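 Cells were plated, dosed with compound after 24 hrs, and incubated another 24 hrs at 37 degree Celsius. Fixed cells were immunostained for phospho-rpS6 Ser235/236 and counterstained, and the normalized signal was scored as % active cells against rapamycin and DMSO controls.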
Compound,outcome [1],Potency [2],Potency [3],Potency [4],Potency [5],Potency [6],outcome [7],outcome [8],Potency [9]
NCC(O)c1ccc(O)c(O)c1 (configuration not stated),inactive,inactive,inactive,inactive,inactive,inactive,inactive,inactive,–
c1ccc2c(c1)CC(N1CCN(c3cccc4c3OCCO4)CC1)C2,inactive,inactive,inactive,inactive,inactive,inactive,inactive,inactive,–
CCCCCCCCCCCCCCC[C@H](O)[C@H](N)CO,inactive,–,–,–,inactive,inactive,inactive,inactive,inactive
C/C(=C\c1ccc(C(=O)O)cc1)c1ccc2c(c1)C(C)(C)CCC2(C)C,inactive,inactive,–,11.2 µM (active),–,inactive,inactive,–,inactive
N[C@H](C(=O)O)c1cc(O)cc(O)c1,inactive,inactive,inactive,inactive,inactive,inactive,inactive,inactive,–
NC(N)=[N+]1CCc2ccccc2C1,inactive,inactive,inactive,inactive,inactive,inactive,inactive,inactive,–
Cn1cc(C(F)(F)F)nc1-c1ccc(OCC(O)CNCCOc2ccc(O)c(C(N)=O)c2)cc1 (configuration not stated),inactive,inactive,inactive,inactive,inactive,inactive,inactive,inactive,–
COc1ccc(-c2cc3ncc(C)n3c(Nc3ncccc3C(N)=O)n2)cc1OC,inactive,inactive,–,–,inactive,inactive,inactive,–,inactive
CCCn1c(=O)c2[nH]c(-c3ccc(S(=O)(=O)O)cc3)nc2n(CCC)c1=O,inactive,inactive,inactive,inactive,inactive,inactive,inactive,–,–
NC(=O)CC[C@H](N)C(=O)O,inactive,inactive,inactive,inactive,inactive,inactive,inactive,inactive,–
C[C@](Cc1ccc(O)c(O)c1)(NN)C(=O)O,inactive,inactive,–,–,inactive,inactive,inactive,inactive,inactive
COc1ccccc1N1CCN(CCCCNC(=O)c2ccc3ccccc3c2)CC1,inactive,–,–,inactive,inactive,inactive,inactive,inactive,inactive
O=[N+]([O-])c1cccc2cn[nH]c12,inactive,inactive,inactive,inactive,inactive,inactive,inactive,inactive,–
O=C1Nc2ccc(I)cc2/C1=C/c1cc(Br)c(O)c(Br)c1,inactive,inactive,–,–,–,21.2 µM (active),inactive,–,inactive
CC1CNCCN1S(=O)(=O)c1cccc2cnccc12 (configuration not stated),inactive,–,–,–,inactive,inactive,inactive,–,inactive
CN(C)CCC(c1ccc(Br)cc1)c1ccccn1 (configuration not stated),inactive,inactive,inactive,inactive,inactive,inactive,inactive,inactive,–
O[Si](CCCN1CCCCC1)(c1ccc(F)cc1)C1CCCCC1 (configuration not stated),inactive,–,–,inactive,inactive,inactive,inactive,inactive,inactive
CC(C)(C)c1ccc(/C=C/C(=O)Nc2ccc3c(c2)OCCO3)cc1,inactive,inactive,–,–,inactive,inactive,inactive,–,inactive
CC[C@@H]1Cc2cc(O)ccc2C2=C1c1ccc(O)cc1C[C@H]2CC,inactive,inactive,–,–,inactive,inactive,inactive,–,inactive
CN1CCCC1CCOC(C)(c1ccccc1)c1ccc(Cl)cc1 (configuration not stated),inactive,14.7 µM (active),–,–,inactive,inactive,inactive,–,inactive
O=c1cc(-c2ccccc2F)[nH]c2cc3c(cc12)OCO3,inactive,inactive,–,–,inactive,inactive,inactive,–,inactive
C=CCNc1ncnc2ccc(Br)cc12,inactive,inactive,–,–,inactive,inactive,inactive,–,inactive
COc1ccccc1N1CCN(CCN(C(=O)c2ccc(F)cc2)c2ccccn2)CC1,inactive,inactive,inactive,inactive,inactive,inactive,inactive,inactive,–
NCCCCN,inactive,inactive,inactive,inactive,inactive,inactive,inactive,inactive,–
CNCCNS(=O)(=O)c1cccc2cnccc12,inactive,inactive,inactive,inactive,inactive,inactive,inactive,–,–
OC1(c2ccc(Cl)cc2)CCN(Cc2c[nH]c3ccccc23)CC1,inactive,–,–,inactive,inactive,inactive,inactive,–,inactive

Compound,outcome [1],Potency [2],Potency [3],Potency [4],Potency [5],Potency [6],outcome [7],outcome [8],Potency [9]
Cc1nc(N=Nc2cc(S(=O)(=O)O)c3cc([N+](=O)[O-])cc(S(=O)(=O)O)c3c2)c(COP(=O)(O)O)c(C=O)c1O,inactive,inactive,inactive,inactive,inactive,–,inactive,inactive,–
CC(C)NCC(O)COc1ccc(CC(N)=O)cc1 (configuration not stated),–,inactive,inactive,inactive,inactive,inactive,inactive,inactive,inactive
O=C(N[C@@H](Cc1ccccc1)C(=O)CCl)OCc1ccccc1,–,5.21 µM (active),–,2.82 µM (active),inactive,inactive,inactive,–,–
CN(CC[C@@H](Oc1ccc(C(F)(F)F)cc1)c1ccccc1)CC(=O)O,inactive,inactive,inactive,–,inactive,inactive,inactive,inactive,–
Cc1cccc(C2CN(C)CCc3c2cc(O)c(O)c3Cl)c1 (configuration not stated),–,inactive,–,inactive,inactive,inactive,inactive,inactive,inactive
COc1cc([C@@H]2c3cc4c(cc3[C@H](O)C3COC(=O)[C@@H]32)OCO4)cc(OC)c1OC (some centres not stated),–,–,–,–,inactive,inactive,inactive,–,inactive
N#C/C(=C\c1ccc(O)c(O)c1)C(=O)NCCc1ccccc1,inactive,–,10.4 µM (active),–,inactive,inactive,inactive,–,–
CCC1(O)CC2CN(CCc3c([nH]c4ccccc34)[C@@](C(=O)OC)(c3cc4c(cc3OC)N(C)C3[C@]45CCN4CC=C[C@@](CC)([C@@H](OC(C)=O)[C@]3(O)C(=O)OC)[C@H]45)C2)C1 (some centres not stated),–,–,–,0.0501 µM (active),inactive,inactive,inactive,–,inactive
CN(C)CCCc1cc(C(=O)Nc2ccc(-c3ccncc3)cc2)ccc1O,inactive,inactive,inactive,–,inactive,inactive,inactive,–,–
N=C(N)c1ccc(OCCCCCOc2ccc(C(=N)N)cc2)cc1 (tested in a mixture with another compound),inactive,11.7 µM (active),10.4 µM (active),–,inactive,inactive,inactive,inactive,–
Oc1ccc(/C=C/c2ccc(/C=C/c3ccc(O)cc3)c(Br)c2)cc1,inactive,inactive,–,–,inactive,inactive,inactive,–,–
S=C(S)N1CCCC1,–,–,–,–,inactive,inactive,inactive,inactive,–
CCN(CC)CCOC(=O)c1cc(Cl)c(N)cc1OC,inactive,inactive,inactive,inactive,inactive,inactive,inactive,inactive,–
Nc1nc2ccc(Cl)cc2c2nc(-c3ccco3)nn12,–,–,–,–,inactive,inactive,inactive,–,inactive
COc1ccc(NC(=O)c2ccc(-c3ccc(-c4noc(C)n4)cc3C)cc2)cc1N1CCN(C)CC1,–,5.85 µM (active),5.85 µM (active),12.6 µM (active),inactive,inactive,inactive,–,16.5 µM (active)
C=C1C(=O)O[C@@H]2[C@H]3O[C@]3(C)CCC=C(C)CC[C@@H]12,–,inactive,–,14.1 µM (active),inactive,inactive,inactive,–,inactive
O=C1Cc2c([nH]c3ccc(Br)cc23)-c2ccccc2N1,–,inactive,–,6.31 µM (active),inactive,inactive,inactive,–,–
CC(=O)NNC(=O)N1Cc2ccccc2Oc2ccc(Cl)cc21,inactive,inactive,inactive,inactive,inactive,inactive,inactive,inactive,–
NC(N)=NC(N)=Nc1cccc(Cl)c1,inactive,inactive,inactive,inactive,inactive,inactive,inactive,inactive,–
Nc1ccc(-c2nc3ccc(-c4nc5ccc(N)cc5[nH]4)cc3[nH]2)cc1,inactive,inactive,inactive,–,–,21.2 µM (active),inactive,–,–
Oc1ccc(Cn2cc[nH]c2=S)cc1,inactive,inactive,inactive,inactive,inactive,inactive,inactive,inactive,–
COc1cc(C(O)CO)ccc1O (configuration not stated),inactive,inactive,inactive,inactive,inactive,inactive,inactive,inactive,–
Cn1cc(C(=O)OCC2CCN(CCNS(C)(=O)=O)CC2)c2ccccc21,inactive,inactive,inactive,inactive,inactive,inactive,inactive,inactive,–
C[C@H](NC(=O)/C(C#N)=C/c1ccc(O)c(O)c1)c1ccccc1,inactive,inactive,inactive,–,inactive,inactive,inactive,inactive,–
O=c1oc(Cl)c(Cl)c2ccccc12,–,–,–,–,inactive,inactive,inactive,–,–
CCCCCCCCCC[Si](C)(C)CCC(=O)NC(Cc1ccc(C)cc1)c1ccccc1 (configuration not stated),inactive,inactive,inactive,inactive,inactive,inactive,inactive,inactive,–

# Source: PubChem BioAssay (NCATS)
